In all, about 370,000 compounds went through this assay and about 5,400 (1.5%) were called active.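 How the source made its calls: active means activation above the mean of all tested compounds plus 3 SD (cut at about 5.5% in these data); inactive means the rest.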 Shown is part of a subset that was picked to be rich in actives.

This experiment deals with DAF-12 nuclear receptor (Haemonchus contortus). Kind of experiment: H. contortus DAF-12 nuclear receptor activators, primary screen, cell-based, luminescence, HEK293, lit1-tk-luc reporter (AID 652067).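 Further: 100% = response to 3 µM Δ7-dafachronic acid high control.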 As to conditions: HEK293 hcDAF-12 lit1-tk-luc reporter, at 6.8 µM, hits give high values, 0% DMSO, 100% Δ7-dafachronic acid.
Turning to `CC(C)C[C@H](NC(=O)CC1CCCC1)C(=O)N1CCC[C@H]1C(=O)NCc1ccccc1`, the activation was -1.97% (inactive). As for `CC(=O)Nc1cccc(C(=O)OCN2C(=O)c3ccccc3C2=O)c1`, the activation is 1.25% (inactive). Under `O=S(=O)(Nc1ccc2nc(-c3ccco3)[nH]c2c1)c1ccccc1` stands 1.02% (inactive); under `CC(C)Cc1oc(C(=O)O)cc1CN`, 6.53% (active); under `COc1cccc(-c2cc3nc(NCCOc4ccccc4Cl)n(C)c(=O)c3s2)c1`, -0.41% (inactive).

For `C#CCNC(=O)C[C@H]1C[C@@]2(C(=O)OC)C(=C[C@H](C(C)C)O[C@@H]2C2CC2)N(Cc2ccco2)C1=O`, the activation was -0.47% (inactive). Under `CN(C)CCNC(=O)c1[nH]nc2c1CCc1ccccc1-2` stands 6.06% (active); under `O=C(CNC(=O)c1ccc2ccccc2c1)Nc1ncccc1O`, 0.18% (inactive); under `N#Cc1c(NC(=O)c2ccc(N3CCOCC3)c([N+](=O)[O-])c2)sc2c1CCCC2`, -0.5% (inactive). Next, `O=C(NC1CCC1)c1ccc(C#Cc2cccc(F)c2)c[n+]1[O-]`: 1.33% (inactive); `COc1ccc(C)cc1NC(=O)CN1c2cccc3cccc(c23)S1(=O)=O`: -2.24% (inactive). On to `CCOC(=O)[C@]12CCCC3=C1N(CCC3)C(=O)[C@@H](CC(=O)N1CCSCC1)C2`, for which the activation was -2.29% (inactive). Next, `CCOC(=O)C1CSCCS(=O)(=O)N1Cc1ccc(Cl)cc1` (stereo not drawn): -2.38% (inactive); `O=C(c1ccco1)N1CCN(C(=O)c2cc(-c3ccccc3F)no2)CC1`: 0.36% (inactive); `c1ccc(C2=Nc3cccc4cccc(c34)N2)cc1`: 6.59% (active). In the case of `CN(C)c1nc(N)nc(CSc2ccccn2)n1`, the activation is 0.13% (inactive). Turning to `Cc1ccc(NC(=S)NNC(=O)CSc2nnc(SCc3ccccc3Cl)s2)cc1`, the activation was 0.49% (inactive). Next, `O=C1Nc2ccccc2C1=NN=Cc1ccco1`: 1.9% (inactive).

Take `Cc1cc(NC(=O)COc2ccccc2C#N)no1`: the activation is 3.78% (inactive).

With `Cc1ccc(C(=O)O/N=C(\N)c2ccccn2)cc1Cl`, the activation was 8.22% (active). Take `Cc1cc(-c2ccccc2)n2nc(C)c(-c3ccccc3)c2n1`: the activation was -0.96% (inactive). Turning to `O=C(CSc1nnc(-c2cccc(Cl)c2)n1Cc1ccco1)Nc1ccc(OCc2ccccc2)cc1`, the activation is -3.78% (inactive). On to `COc1cccc(CNC(=O)[C@H]2CCCN2C(=O)[C@H]2CCCN2C(=O)C2CCCCC2)c1`, for which the activation was 0.47% (inactive).

`O=C(CSc1nnc(-c2ccccc2)n1Cc1ccco1)Nc1ccccc1-c1ccccc1`: the activation is -2.62% (inactive).

For `Cn1nc(-c2ccccc2)c(CSc2cccc(Cl)c2)c1Cl`, the activation was -1.8% (inactive). On to `Nn1c(SCC(=O)Nc2ccc(S(N)(=O)=O)cc2)nnc1-c1n[nH]c2c1CCC2`, for which the activation was -1.75% (inactive). Under `O=C(O)Cn1c(Cc2ccccc2)nc2ccccc21` stands 0.35% (inactive); under `O=S(=O)(c1ccc(Br)cc1)c1nc(-c2ccccc2)oc1N1CCOCC1`, 1.01% (inactive). Turning to `Cc1cc(OCc2cc(C(=O)NCc3cc(C(C)C)no3)no2)cc(C)c1Cl`, the activation was 8.95% (active). Under `C=CCn1c(SCC(N)=O)nnc1-c1ccccc1OC` stands -0.44% (inactive); under `O=C(NCCCn1ccnc1)c1cc(Br)c(Br)s1`, -2.07% (inactive). Next, `O=C(O)c1ccccc1-c1ccccc1C(=O)NCCc1ccccc1`: -1.14% (inactive). Next, `Cc1ccc(NC(=O)c2cc3ccccc3o2)cc1`: 10.5% (active); `CCOc1ccc(-n2c(SCC(=O)Nc3cc(C)c(NC(=O)c4ccccc4)cc3OC)nnc2-c2cccs2)cc1`: -0.56% (inactive). On to `Cc1ccc(-n2nc3c(c2NC(=O)CCC2CCCCC2)CS(=O)C3)cc1` (stereo not drawn), for which the activation is 1.64% (inactive). Next, `O=C(NCCCn1ccnc1)c1cc(-c2ccccc2)on1`: 6.25% (active); `C[C@H]1CCC/C=C/C(=O)c2c(O)cc(O)cc2CC(=O)O1`: -4.76% (inactive). Under `Nc1ccn([C@@H]2O[C@H](C(=O)N[C@H]3CCCCNC3=O)[C@@H](O)[C@H]2O)c(=O)n1` stands 0.58% (inactive); under `Cc1cc(NCCc2c[nH]c3ccccc23)ccc1Oc1cccnc1`, -1.55% (inactive). Next, `CCCCCCCCN1C(=O)[C@@H](CC(=O)NCc2ccc(C)o2)C[C@@]2(C(=O)OC)C1=C[C@H](C(C)(C)C)O[C@@H]2C`: 0.67% (inactive); `Brc1ccc(COCCc2cn(Cc3ccccc3)c3ccccc23)cc1`: -0.22% (inactive); `COC(=O)[C@]12C[C@H](CC(=O)NCCCN3CCCC3=O)C(=O)N(CCc3ccc(OC)c(OC)c3)C1=C[C@H](COCc1ccccc1)O[C@@H]2C`: -0.83% (inactive).

For the compound `CCn1c(SCC(C)=O)nc2sc3c(c2c1=O)CCCC3`, the activation is -0.57% (inactive). Next, `COc1cc2ccccc2cc1C(=O)Nc1ccccc1C`: 10.1% (active); `CCC(NC(=O)C1C2C=CC3(CN(Cc4ccccc4)C(=O)C13)O2)c1ccccc1` (stereo not drawn): -1.89% (inactive); `O=C(CN1CCCCCC1)Nc1ccc(Cl)cc1F`: -0.52% (inactive). In the case of `COc1ccc(C(=O)NCC[N+](C)(C)C)cc1`, the activation was -0.19% (inactive). Next, `N#Cc1c(C(F)(F)F)cc(-c2ccc(Cl)cc2)nc1SCC(=O)O`: 6.47% (active); `Cc1cc(NS(=O)(=O)c2ccc(NC(=O)CSc3nnc(-c4ccc(C(C)(C)C)cc4)n3Cc3ccco3)cc2)nc(C)n1`: -0.89% (inactive).

As for `CCS(=O)(=O)N1Cc2ccccc2CC1C(=O)Nc1nc2ccc(F)cc2s1` (stereo not drawn), the activation is 7.31% (active). With `Nn1c(SCC(=O)N2c3ccccc3Sc3ccccc32)nnc1-c1n[nH]c2c1CCC2`, the activation is -2.66% (inactive).

For the compound `COc1cccc(C(O)Cc2nc3ccccc3n2C)c1OC` (stereo not drawn), the activation was -0.39% (inactive).

Take `COC(=O)C[C@@H]1CC[C@@H]2[C@@H](COc3ccc(NC(=O)Nc4ccc(F)c(F)c4)cc3C(=O)N2C)O1`: the activation was -4.16% (inactive).

For `CCOC(=O)c1nc(-c2ccc3c(c2)OCO3)[nH]c1C`, the activation is 4.99% (inactive). Under `COC(=O)C1=C(C)NC(=S)NC1c1ccc(OC)cc1` (stereo not drawn) stands -0.46% (inactive). Next, `COc1cccc(-n2c(=S)[nH]c3c(oc4ccccc43)c2=O)c1`: 5.86% (active); `O=C(CSc1nnc(-c2ccccn2)n1-c1ccc(Cl)cc1)Nc1ccccc1-c1ccccc1`: -4.12% (inactive); `CCCCn1c(N)c(N(CC(C)C)C(=O)c2cccc(S(=O)(=O)N3CCN(C(C)=O)CC3)c2)c(=O)[nH]c1=O`: -1.13% (inactive).

Values taken from PubChem BioAssay AID652067 (The Scripps Research Institute Molecular Screening Center, 2013).
